Here are results for 42 compounds from ChEMBL document CHEMBL4513216, “Probing the Open Global Health Chemical Diversity Library for Multistage-Active Starting Points for Next-Generation Antimalarials” (ACS Infect Dis, 2020).

The structures appear in SMILES notation. Among all 69,000 compounds or so, about 8,600 (12%) showed an effect of 50% or more. The list comes from a sample in which strong results are over-represented; it also holds similar structures and randomly drawn compounds.

For the test, the system named is Plasmodium berghei. Put plainly: Screen against P. berghei liver stage (PbLuc), transformed with Luciferase, at 10uM. The test is classed as functional, HepG2. The settings on record: tested at 10 uM.
`CCNc1nc2cn(-c3ccc(OC(F)(F)F)cc3)c(=O)c-2c[nH]1`: the INHIBITION is reported as 45.6%.

In the case of `Cc1nccc(NCc2cc3n(n2)CCCN(C(=O)C2CCC2)C3)n1`, the INHIBITION is recorded as 21.1%. On to `Cc1cc(S(=O)(=O)Nc2onc(C)c2C)sc1C`, for which the INHIBITION turned out to be 87.5%. For `CCCC(=O)NCCc1cc(N2CCN(C(C)=O)CC2)nc(C2CC2)n1`, the INHIBITION is given as 46%. Consider `CCC(O)CN(C)Cc1nnc2ccccn12` (configuration not stated), for which the INHIBITION was 61.8%. With `CC(C)CC1SCC(=O)Nc2c1cnn2C1CCCC1` (configuration not stated) the figure was -37.2%; with `CCN1CCC(N2CCN(c3cc(-c4nc(C)no4)ccn3)CC2)CC1`, 33.8%; with `Cc1ccccc1CSc1nc(N)cc(N2CCCC(O)C2)n1` (configuration not stated), 15.2%. In the case of `CC(C)COC[C@H]1CC[C@H]2[C@H](CCN2C(=O)c2ccncc2F)O1`, the INHIBITION was 53%. With `CC(=O)N1CCC(c2n[nH]cc2-c2ccnc(N)c2)C1` (configuration not stated) the figure was 37.5%; with `CCN(CC)C1COc2c(cc(Br)c(C)c2Br)C1=O` (configuration not stated), 5.56%. Take `Cc1cccc(OCCC(=O)N(C)CCC#N)c1C`: the INHIBITION was -33.2%.

As for `Cc1cccc(C(=O)N2CC[C@]3(C[C@H](OCc4ccccn4)CO3)C2)c1`, the INHIBITION came out at 71.9%. On to `Cc1nc(Nc2ncccn2)cc(C2CCCN2C2CCOCC2)n1` (configuration not stated), for which the INHIBITION came to 15.4%. On to `Cc1noc(CCCC(=O)NCCc2cc3ccccc3[nH]2)n1`, for which the INHIBITION turned out to be 7.18%.

`CCS(=O)(=O)CC(=O)NC(c1ccccc1)C1CCCCC1` (configuration not stated): the INHIBITION is reported as -5.53%. On to `CCCOCC1CCN(C(=O)c2cnc(-c3csc(C)n3)nc2O)C1` (configuration not stated), for which the INHIBITION is reported as -33.9%. With `CCCN(Cc1ccccc1O)C(=O)Nc1cnn(CCOC)c1` the figure was 59.7%.

Turning to `CC(C)(C)CN1CCCC(O)(CN2CCc3[nH]ncc3C2)C1=O` (configuration not stated), the INHIBITION is listed as 22.6%. In the case of `O=C(NCc1ncc[nH]1)c1c(F)cccc1I` it was 25.5%; in that of `Fc1ccc(OCC2CCCO2)c(NCc2cn3cccnc3n2)c1` (configuration not stated), 59.3%.

Consider `O=C(Cn1ccnc1)N1CC[C@H](Oc2cccc(F)c2)[C@@H](O)CC1`, for which the INHIBITION worked out at 13.85%. For the compound `Cn1cc(C(=O)NCC(Cc2cccc(F)c2)N2CCCCC2=O)nn1` (configuration not stated), the INHIBITION was determined as 6.83%. As for `Nc1nc(CNc2nccc(CCC(F)(F)F)n2)cs1`, the INHIBITION was 32.7%. With `Cn1c(=O)c2cc(C(=O)NCCOCC(F)(F)F)ccc2n(C)c1=O`, the INHIBITION is listed as 27.8%. In the case of `Cc1ncnc(NCCCN2CCCCC2CO)c1C` (configuration not stated), the INHIBITION is -17.8%.

Consider `Cn1ccnc1CC1CCCN(Cc2noc(C3CC3)n2)C1` (configuration not stated), for which the INHIBITION is 9.14%. In the case of `CC(=O)NC1CCCN(Cc2ccn(C)c(=O)c2)C1` (configuration not stated) it was -4.4825%. Turning to `CC(CNC(=O)NCCCc1cc(N)n(-c2ccccc2)n1)N(C)C` (configuration not stated), the INHIBITION is 30.3%.

In the case of `Cc1cccc(C(C)C)c1NC(=O)NCCN(C(C)C)C(C)C`, the INHIBITION came out at 56%. Take `N#Cc1cccc(C(=O)N2C[C@@H]3CC[C@H]2CN(C(=O)C2CCC2)C3)c1`: the INHIBITION is listed as 28.5%. For the compound `COCCNc1ccc(CC2CCNC2)cn1` (configuration not stated), the INHIBITION was -26.2%. On to `O=C1COC2(CCN(C(=O)C3CC=CC3)CC2)CN1Cc1cccnc1`, for which the INHIBITION was -3.24%. With `CN(C)CC1(O)CCN(C(=O)c2ccc(-n3cccn3)cc2Cl)C1` (configuration not stated), the INHIBITION was 36.6%.

With `Cc1nc(C2CCN(C(=O)c3cc(C4CC4)[nH]n3)CC2)no1`, the INHIBITION came out at 11.9%. Take `CCCNC(=O)c1nn(CC)cc1Cl`: the INHIBITION amounted to 24.2%. In the case of `Cc1c[nH]nc1C1CCCN1Cc1ncc[nH]1` (configuration not stated) it was -12.3%; in that of `COCCN(CCN(C)C)C(=O)NC1CCc2ccccc2C1` (configuration not stated), -65.3%. `CC(=O)N1CCO[C@H]2[C@H](OCCCn3cccn3)CC[C@@H]21`: the INHIBITION came out at 19.4%. `COc1cc(Br)c(CNC2CCCNC2=O)cc1OC` (configuration not stated): the INHIBITION was 36.5%.

`COc1cc(C(C)NCc2scnc2C)ccc1SC(F)F` (configuration not stated): the INHIBITION was 75.6%. As to `Cc1cc(C(=O)N2CCc3nc(N4CCCC4)nc(C)c3CC2)c(C)o1`, the INHIBITION is given as 67.5%.
